This note sets out measurements from PubChem BioAssay (NCI).

Test systems include NCI-H23 lung; NCI-H226 lung; NCI-H322M lung; HOP-62 NSCLC; NCI-H460 lung; HOP-92 NSCLC; NCI-H522 lung; A549/ATCC NSCLC; 786-0 renal; COLO 205 colon.
What all share (test): NCI-60 one-dose screen, 48 h (100 = growth as untreated, 0 = no growth, -100 = all killed)
What all share (conditions): 10 µM unless noted

This is part of a sample that, as a whole, favours compounds with a hit. Of some 83,000 tested, about 20% had one in any assay.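 Assay: single dose, 48 h. Readout: percent growth (0 = no net growth; negative = cell death). Active: <10.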 Values without a mark were called inactive. Activity calls are given as the source filed them.

`C=C(C)[C@@H]1C/C=C(\COC(=O)[C@H](OC(C)=O)C(NC(=O)c2ccccc2)c2ccccc2)CC[C@H]2O[C@]2(C)CC/C=C(\C)CC1` (stereo not given in full): the growth in the assay with NCI-H23 lung is 73.7% [5 µM]; with NCI-H226 lung it was 81% [5 µM]; in the assay with NCI-H322M lung, 71.6% [5 µM]; with HOP-62 NSCLC, 75.3% [5 µM]; with NCI-H460 lung, 64.2% [5 µM]; in the assay with HOP-92 NSCLC it was 13.3% [5 µM]. In addition, the growth is 57.3% [5 µM] with NCI-H522 lung, 73.1% [5 µM] in the assay on A549/ATCC NSCLC, 65.7% [5 µM] in the assay with 786-0 renal and 92% [5 µM] in the assay with COLO 205 colon.

As for `O=C(O)c1ccc(-n2cc(/C=N/Nc3ccccc3F)c(-c3ccc(O)cc3)n2)cc1`, the growth in the assay with NCI-H23 lung was 92.3%; in the assay on NCI-H226 lung it was 95.3%; in the assay on NCI-H322M lung, 79.1%; with HOP-62 NSCLC it was 91.7%; in the assay on NCI-H460 lung it was 101%; with HOP-92 NSCLC, 95.6%. Further, the growth is 48.3% in the assay on NCI-H522 lung, 86.8% in the assay with A549/ATCC NSCLC, 84% in the assay on 786-0 renal and 95.9% in the assay with COLO 205 colon.

On to `COc1ccc(/C=N/C2=NNC(C)(c3ccccc3O)N2C(Cc2c[nH]c3ccccc23)C(=O)O)cc1` (stereo not given), for which the growth in the assay on NCI-H23 lung was 22.8%; with NCI-H226 lung it was 53.2%; with NCI-H322M lung it was 56.1%; in the assay with HOP-62 NSCLC, 32.7%; with NCI-H460 lung, 20.4%; in the assay with HOP-92 NSCLC, 2.13% (active). Also, the growth in the assay on NCI-H522 lung was 18.9%; in the assay with A549/ATCC NSCLC, 42.5%; in the assay with 786-0 renal it was 58.3%; with COLO 205 colon it was 8.42% (active).

As for `Cc1ccc[n+](CC(=O)c2cccc3ccccc23)c1`, the growth in the assay with NCI-H23 lung is 102%; in the assay with NCI-H226 lung, 96.2%; in the assay on NCI-H322M lung it was 97%; in the assay on HOP-62 NSCLC, 100%; in the assay on NCI-H460 lung, 111%; in the assay with HOP-92 NSCLC, 97.1%. In addition, the growth in the assay on NCI-H522 lung was 101%; in the assay on A549/ATCC NSCLC, 111%; with 786-0 renal, 93.8%; in the assay with COLO 205 colon, 101%.

With `S=c1ssnc1-c1ccccn1`, the growth in the assay on NCI-H23 lung was 44.5%; with NCI-H226 lung, 61.4%; in the assay on NCI-H322M lung, 66.5%; in the assay with HOP-62 NSCLC it was 47.7%; in the assay on NCI-H460 lung it was 6.05% (active); in the assay on HOP-92 NSCLC, -4.36% (active). Further, the growth in the assay with NCI-H522 lung is -29.3% (active); in the assay on A549/ATCC NSCLC, 57.7%; in the assay with 786-0 renal it was 18.1%; with COLO 205 colon it was 43%.

As to `CCCCCn1ncc(-c2c(O)c(O)cc3c(O)c(-c4c(C)cc5c(-c6cnn(CCCCC)n6)c(O)c(O)cc5c4O)c(C)cc23)n1`, the growth in the assay on NCI-H23 lung was -15.1% (active); in the assay on NCI-H226 lung it was -3.01% (active); in the assay with NCI-H322M lung it was 33.7%; in the assay on HOP-62 NSCLC, 4.15% (active); in the assay with NCI-H460 lung it was -3.01% (active); in the assay with HOP-92 NSCLC, -23.8% (active). Besides, the growth in the assay on NCI-H522 lung is -56.2% (active); in the assay with A549/ATCC NSCLC it was 6.6% (active); with 786-0 renal it was -10.2% (active); in the assay with COLO 205 colon it was -6.73% (active).

Consider `COc1ccccc1N1CCN(CC(O)COc2c(Br)c(Br)c(Br)c3c2OC(C)(C)C3)CC1` (stereo not given), for which the growth in the assay with NCI-H23 lung was 48.8%; with NCI-H226 lung it was 45%; in the assay with NCI-H322M lung, 59.9%; in the assay with HOP-62 NSCLC, 66.1%; in the assay on NCI-H460 lung it was 15.1%; in the assay on HOP-92 NSCLC, -28.9% (active). Besides, the growth was 55.1% with NCI-H522 lung, 45.5% in the assay on A549/ATCC NSCLC, 6.05% (active) in the assay on 786-0 renal and 58.6% in the assay with COLO 205 colon.

For `O=c1c2ccccc2sc2c(N3CCCC3)nc3ccccc3c12`, the growth in the assay with NCI-H23 lung is 88.7%; with NCI-H226 lung it was 81.3%; in the assay on NCI-H322M lung it was 110%; with HOP-62 NSCLC it was 97.7%; in the assay on NCI-H460 lung, 96.7%; in the assay with HOP-92 NSCLC it was 70.8%. Besides, the growth is 100% with NCI-H522 lung, 103% in the assay on A549/ATCC NSCLC, 102% in the assay with 786-0 renal and 116% with COLO 205 colon.

For the molecule `CC(=O)CC/C=C(\C)[C@H](O)[C@H](C)C(=O)O[C@H]1C[C@H](C)C=C2C=C[C@@]3(C)O[C@@H](O)CC(=O)[C@]3(C)[C@H]21`, the growth is -35.8% (active) in the assay with NCI-H23 lung; -50.5% (active) in the assay with NCI-H226 lung; -17.6% (active) in the assay with NCI-H322M lung; -31.8% (active) in the assay with HOP-62 NSCLC; -16.6% (active) in the assay with NCI-H460 lung; -32.5% (active) in the assay on HOP-92 NSCLC. Further, the growth was -43.4% (active) in the assay with NCI-H522 lung, -10.6% (active) with A549/ATCC NSCLC, -49.7% (active) in the assay with 786-0 renal and -45.6% (active) with COLO 205 colon.

`COc1cc(/C=C\c2cc(/C=C\c3ccc(O)c(OC)c3)n(C(=O)CNc3ccccc3OC)n2)ccc1O`: the growth is 69.7% with NCI-H23 lung; 86% with NCI-H226 lung; 90.5% with NCI-H322M lung; 86.4% with HOP-62 NSCLC; 81.6% in the assay with NCI-H460 lung; 81.8% with HOP-92 NSCLC. Also, the growth in the assay with NCI-H522 lung is 21.9%; in the assay on A549/ATCC NSCLC it was 83.7%; in the assay on 786-0 renal, 97.4%; in the assay with COLO 205 colon it was 107%.

Take `CCOc1ccc(NC2=C(Cl)C(=O)c3ccccc3C2=O)cc1`: the growth with NCI-H23 lung is 39.6%; in the assay with NCI-H226 lung, 101%; in the assay with NCI-H322M lung, 105%; in the assay with HOP-62 NSCLC it was 95.1%; in the assay on NCI-H460 lung it was 97.9%; in the assay on HOP-92 NSCLC, 78.6%. Also, the growth is 62.7% in the assay with NCI-H522 lung, 97% in the assay on A549/ATCC NSCLC, 94.7% with 786-0 renal and 108% with COLO 205 colon.

Turning to `CCOC(=O)c1[nH]c(-c2ccc(Cl)cc2)cc1-c1cccnc1`, the growth was 35.1% in the assay on NCI-H23 lung; 68.4% with NCI-H226 lung; 59.4% in the assay with NCI-H322M lung; 10.5% in the assay with HOP-62 NSCLC; 7.36% (active) with NCI-H460 lung; 17% in the assay with HOP-92 NSCLC. The growth in the assay on NCI-H522 lung is -1.79% (active); with A549/ATCC NSCLC, 30.7%; with 786-0 renal it was 24.5%; with COLO 205 colon, -15.5% (active).

Consider `O=C(Cn1c2ccccc2c2ccncc21)N/N=C/c1c[nH]c2ccccc12`, for which the growth with NCI-H23 lung was 48.3%; in the assay with NCI-H226 lung it was 73.3%; in the assay with NCI-H322M lung, 72.8%; in the assay on HOP-62 NSCLC it was 55.5%; in the assay on NCI-H460 lung it was 1.47% (active); in the assay with HOP-92 NSCLC, 61.2%. Moreover, the growth in the assay with NCI-H522 lung is 58.8%; in the assay with A549/ATCC NSCLC, 25.2%; in the assay with 786-0 renal it was 44%; in the assay on COLO 205 colon, 88.2%.
